# Source: article PMC7862700, “An all-to-all approach to the identification of sequence-specific readers for epigenetic DNA modifications on cytosine”
# Experiments:
# Assay in all cases: DAPPL (digital affinity profiling via proximity ligation, sequencing); 10 mM Tris-HCl pH 7.5, 50 mM NaCl, 1 mM DTT, 4% glycerol, room temperature, 30 min; GST-TFs on glutathione beads, 16-mer random dsDNA library, 0.1% formaldehyde crosslink after washing; high values mean tight binding
# Conditions in all cases: protein: recombinant; tags: N-terminal GST; dsDNA, one strand shown
# FLI1 = molecular target: T1, FLI1 (Homo sapiens, UniProt Q01543 1-452)
# T1 sequence: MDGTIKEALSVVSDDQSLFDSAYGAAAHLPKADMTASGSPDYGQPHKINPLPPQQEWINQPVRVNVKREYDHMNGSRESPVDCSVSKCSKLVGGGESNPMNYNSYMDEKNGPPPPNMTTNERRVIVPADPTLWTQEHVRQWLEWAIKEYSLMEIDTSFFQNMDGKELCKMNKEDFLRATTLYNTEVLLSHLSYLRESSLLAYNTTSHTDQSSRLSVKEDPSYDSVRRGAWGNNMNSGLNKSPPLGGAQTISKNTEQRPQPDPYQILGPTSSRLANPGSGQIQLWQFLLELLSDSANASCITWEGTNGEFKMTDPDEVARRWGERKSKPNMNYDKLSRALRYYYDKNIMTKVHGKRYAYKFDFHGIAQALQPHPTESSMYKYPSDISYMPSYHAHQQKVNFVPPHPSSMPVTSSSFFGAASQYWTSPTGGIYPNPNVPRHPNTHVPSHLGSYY
# Method in brief: (§1)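 Human transcription factors were made in yeast as GST fusions, captured on glutathione beads and barcoded with DNA. With a tag-only sample included, the pool was incubated with 200 nmole of a random double-stranded 16-mer DNA library in Tris/NaCl/DTT/glycerol buffer at room temperature for 30 min, then crosslinked with 0.1% formaldehyde after washing, ligated by proximity, amplified and sequenced. For binding signal, each hexamer's read frequency for a factor is divided by its frequency for the tag-only sample.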
# ELK1 = molecular target: T2, ELK1 (Homo sapiens, UniProt P19419 1-428)
# T2 sequence: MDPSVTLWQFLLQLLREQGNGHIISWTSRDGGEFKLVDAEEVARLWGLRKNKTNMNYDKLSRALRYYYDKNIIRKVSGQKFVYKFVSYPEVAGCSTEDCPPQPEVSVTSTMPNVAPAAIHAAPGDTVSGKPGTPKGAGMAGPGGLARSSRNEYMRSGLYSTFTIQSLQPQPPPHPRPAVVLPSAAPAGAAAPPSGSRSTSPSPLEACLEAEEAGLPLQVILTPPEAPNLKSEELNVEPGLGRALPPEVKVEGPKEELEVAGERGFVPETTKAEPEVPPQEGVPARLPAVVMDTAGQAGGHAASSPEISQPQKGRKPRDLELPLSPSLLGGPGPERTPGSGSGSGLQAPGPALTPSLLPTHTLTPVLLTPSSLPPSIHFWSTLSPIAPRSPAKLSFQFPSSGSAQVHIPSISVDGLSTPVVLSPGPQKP
# Method in brief: as §1
# GABPA = molecular target: T3, GABPA (Homo sapiens, UniProt Q06546 1-454)
# T3 sequence: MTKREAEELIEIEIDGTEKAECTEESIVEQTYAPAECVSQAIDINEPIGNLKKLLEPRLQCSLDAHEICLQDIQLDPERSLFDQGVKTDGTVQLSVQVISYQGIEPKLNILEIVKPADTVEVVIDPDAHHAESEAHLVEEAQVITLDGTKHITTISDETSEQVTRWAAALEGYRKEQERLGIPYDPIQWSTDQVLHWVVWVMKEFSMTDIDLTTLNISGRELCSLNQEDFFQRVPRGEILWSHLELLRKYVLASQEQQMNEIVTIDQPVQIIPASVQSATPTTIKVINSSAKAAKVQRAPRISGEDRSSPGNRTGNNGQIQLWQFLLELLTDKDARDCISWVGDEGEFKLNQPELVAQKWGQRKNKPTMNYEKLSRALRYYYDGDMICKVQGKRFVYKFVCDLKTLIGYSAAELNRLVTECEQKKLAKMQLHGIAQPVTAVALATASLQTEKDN
# Method in brief: as §1
# ERG = molecular target: T4, ERG (Homo sapiens, UniProt P11308 1-479)
# T4 sequence: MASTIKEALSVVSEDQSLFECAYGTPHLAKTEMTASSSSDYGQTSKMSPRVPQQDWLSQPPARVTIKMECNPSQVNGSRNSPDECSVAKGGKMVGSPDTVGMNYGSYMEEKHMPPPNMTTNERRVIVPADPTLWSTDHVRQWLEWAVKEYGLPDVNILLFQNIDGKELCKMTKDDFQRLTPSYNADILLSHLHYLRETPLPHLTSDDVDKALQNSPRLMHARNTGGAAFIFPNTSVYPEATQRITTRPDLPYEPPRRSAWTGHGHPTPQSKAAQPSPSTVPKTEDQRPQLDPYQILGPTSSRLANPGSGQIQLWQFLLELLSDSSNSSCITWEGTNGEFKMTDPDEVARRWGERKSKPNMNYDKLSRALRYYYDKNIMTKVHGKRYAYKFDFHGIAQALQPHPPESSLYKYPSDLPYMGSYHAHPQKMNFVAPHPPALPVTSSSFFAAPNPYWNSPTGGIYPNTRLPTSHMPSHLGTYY
# Method in brief: as §1
# ELF1 = ELF1 (Homo sapiens, UniProt P32519 1-619)
# Method in brief: as §1
# EHF = molecular target: T5, EHF (Homo sapiens, UniProt Q9NZC4 1-300)
# T5 sequence: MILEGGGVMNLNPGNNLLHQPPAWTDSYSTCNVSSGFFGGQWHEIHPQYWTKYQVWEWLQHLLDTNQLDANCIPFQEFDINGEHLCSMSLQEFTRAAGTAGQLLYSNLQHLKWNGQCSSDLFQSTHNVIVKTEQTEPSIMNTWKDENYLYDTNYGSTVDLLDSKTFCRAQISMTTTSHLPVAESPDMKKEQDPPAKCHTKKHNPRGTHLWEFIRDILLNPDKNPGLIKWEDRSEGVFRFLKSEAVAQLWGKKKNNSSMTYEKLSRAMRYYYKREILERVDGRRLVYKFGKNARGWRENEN
# Method in brief: as §1
# SPI1 = SPI1 (Homo sapiens, UniProt P17947 1-270)
# Method in brief: as §1
# SPIB = SPIB (Homo sapiens, UniProt Q01892 1-262)
# Method in brief: as §1
# ELK3 = molecular target: T6, ELK3 (Homo sapiens, UniProt P41970 1-407)
# T6 sequence: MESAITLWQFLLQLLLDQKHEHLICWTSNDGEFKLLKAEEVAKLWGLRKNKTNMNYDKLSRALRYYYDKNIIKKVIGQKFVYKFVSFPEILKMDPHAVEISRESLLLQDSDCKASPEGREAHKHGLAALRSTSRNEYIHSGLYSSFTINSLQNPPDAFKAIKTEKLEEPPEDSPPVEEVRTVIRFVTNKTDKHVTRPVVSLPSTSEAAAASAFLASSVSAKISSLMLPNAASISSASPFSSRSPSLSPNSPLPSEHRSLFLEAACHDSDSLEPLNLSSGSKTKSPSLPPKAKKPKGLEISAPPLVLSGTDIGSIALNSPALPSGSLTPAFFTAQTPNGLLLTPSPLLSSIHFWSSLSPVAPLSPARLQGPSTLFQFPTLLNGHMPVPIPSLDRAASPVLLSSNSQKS
# Method in brief: as §1
# FEV = molecular target: T7, FEV (Homo sapiens, UniProt Q99581 1-238)
# T7 sequence: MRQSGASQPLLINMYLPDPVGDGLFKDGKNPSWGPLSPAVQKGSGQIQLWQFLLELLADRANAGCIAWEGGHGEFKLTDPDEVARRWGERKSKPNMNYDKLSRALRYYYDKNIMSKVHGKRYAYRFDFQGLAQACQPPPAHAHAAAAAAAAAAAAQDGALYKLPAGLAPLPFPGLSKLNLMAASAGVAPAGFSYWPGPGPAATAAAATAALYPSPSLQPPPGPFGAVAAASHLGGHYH
# Method in brief: as §1
# ETV5 = ETV5 (Homo sapiens, UniProt P41161 1-510)
# Method in brief: as §1
# SPIC = molecular target: T8, SPIC (Homo sapiens, UniProt Q8N5J4 1-248)
# T8 sequence: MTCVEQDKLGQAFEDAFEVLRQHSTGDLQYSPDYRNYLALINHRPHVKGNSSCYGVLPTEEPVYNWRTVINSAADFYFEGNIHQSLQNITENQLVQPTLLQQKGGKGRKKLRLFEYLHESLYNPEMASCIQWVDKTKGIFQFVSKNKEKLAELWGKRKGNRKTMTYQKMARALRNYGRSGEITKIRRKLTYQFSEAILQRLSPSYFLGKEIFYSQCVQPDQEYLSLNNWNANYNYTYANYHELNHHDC
# Method in brief: as §1
# ELF4 = ELF4 (Homo sapiens, UniProt Q99607 1-663)
# Method in brief: as §1
# ELK4 = molecular target: T9, ELK4 (Homo sapiens, UniProt P28324-2 1-405)
# T9 sequence: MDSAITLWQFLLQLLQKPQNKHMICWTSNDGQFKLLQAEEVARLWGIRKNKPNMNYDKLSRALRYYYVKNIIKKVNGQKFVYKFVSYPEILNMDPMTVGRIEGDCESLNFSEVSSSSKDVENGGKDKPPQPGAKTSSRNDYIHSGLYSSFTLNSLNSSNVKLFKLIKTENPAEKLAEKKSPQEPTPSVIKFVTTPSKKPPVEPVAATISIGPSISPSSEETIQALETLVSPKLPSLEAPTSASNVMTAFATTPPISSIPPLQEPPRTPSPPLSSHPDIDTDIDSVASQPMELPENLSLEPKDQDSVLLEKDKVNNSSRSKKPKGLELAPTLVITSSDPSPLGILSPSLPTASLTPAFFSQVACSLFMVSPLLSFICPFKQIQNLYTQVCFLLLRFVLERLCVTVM
# Method in brief: as §1
# ETV2 = molecular target: T10, ETV2 (Homo sapiens, UniProt O00321 1-342)
# T10 sequence: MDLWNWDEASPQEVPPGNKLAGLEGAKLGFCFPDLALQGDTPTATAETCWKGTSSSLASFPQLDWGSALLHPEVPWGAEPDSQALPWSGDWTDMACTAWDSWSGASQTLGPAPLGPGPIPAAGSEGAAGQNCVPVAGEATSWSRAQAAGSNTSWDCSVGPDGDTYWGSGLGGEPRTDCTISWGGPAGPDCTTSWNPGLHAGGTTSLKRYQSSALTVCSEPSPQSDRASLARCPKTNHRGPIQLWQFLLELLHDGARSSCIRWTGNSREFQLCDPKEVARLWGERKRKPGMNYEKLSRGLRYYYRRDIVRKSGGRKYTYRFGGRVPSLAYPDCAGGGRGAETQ
# Method in brief: as §1
# ELF3 = molecular target: T11, ELF3 (Homo sapiens, UniProt P78545 1-371)
# T11 sequence: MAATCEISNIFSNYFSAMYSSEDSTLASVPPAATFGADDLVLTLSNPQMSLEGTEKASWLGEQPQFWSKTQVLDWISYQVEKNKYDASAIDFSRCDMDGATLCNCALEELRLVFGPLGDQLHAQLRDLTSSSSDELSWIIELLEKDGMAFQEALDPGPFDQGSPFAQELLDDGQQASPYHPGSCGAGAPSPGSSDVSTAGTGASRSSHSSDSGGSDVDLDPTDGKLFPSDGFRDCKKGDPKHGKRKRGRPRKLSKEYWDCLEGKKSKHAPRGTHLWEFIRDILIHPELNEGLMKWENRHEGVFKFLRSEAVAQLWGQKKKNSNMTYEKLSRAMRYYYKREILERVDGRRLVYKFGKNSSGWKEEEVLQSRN
# Method in brief: as §1
# ETV1 = ETV1 (Homo sapiens, UniProt P50549 1-477)
# Method in brief: as §1
# ETV1, sequence (P50549 whole entry): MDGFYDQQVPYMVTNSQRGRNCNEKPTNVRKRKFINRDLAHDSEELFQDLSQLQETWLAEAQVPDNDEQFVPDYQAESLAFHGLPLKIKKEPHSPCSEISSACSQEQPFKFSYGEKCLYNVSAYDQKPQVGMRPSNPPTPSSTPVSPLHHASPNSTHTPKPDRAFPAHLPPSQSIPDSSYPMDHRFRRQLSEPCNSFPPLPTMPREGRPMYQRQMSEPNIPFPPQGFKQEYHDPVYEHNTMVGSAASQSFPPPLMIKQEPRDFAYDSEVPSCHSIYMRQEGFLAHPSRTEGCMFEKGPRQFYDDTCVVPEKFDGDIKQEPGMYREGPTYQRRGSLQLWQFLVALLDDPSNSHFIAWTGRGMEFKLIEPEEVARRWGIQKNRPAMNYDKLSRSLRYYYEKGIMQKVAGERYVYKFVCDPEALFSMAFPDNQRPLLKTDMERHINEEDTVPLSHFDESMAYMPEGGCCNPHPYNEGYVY
# ELF4, sequence (Q99607 whole entry): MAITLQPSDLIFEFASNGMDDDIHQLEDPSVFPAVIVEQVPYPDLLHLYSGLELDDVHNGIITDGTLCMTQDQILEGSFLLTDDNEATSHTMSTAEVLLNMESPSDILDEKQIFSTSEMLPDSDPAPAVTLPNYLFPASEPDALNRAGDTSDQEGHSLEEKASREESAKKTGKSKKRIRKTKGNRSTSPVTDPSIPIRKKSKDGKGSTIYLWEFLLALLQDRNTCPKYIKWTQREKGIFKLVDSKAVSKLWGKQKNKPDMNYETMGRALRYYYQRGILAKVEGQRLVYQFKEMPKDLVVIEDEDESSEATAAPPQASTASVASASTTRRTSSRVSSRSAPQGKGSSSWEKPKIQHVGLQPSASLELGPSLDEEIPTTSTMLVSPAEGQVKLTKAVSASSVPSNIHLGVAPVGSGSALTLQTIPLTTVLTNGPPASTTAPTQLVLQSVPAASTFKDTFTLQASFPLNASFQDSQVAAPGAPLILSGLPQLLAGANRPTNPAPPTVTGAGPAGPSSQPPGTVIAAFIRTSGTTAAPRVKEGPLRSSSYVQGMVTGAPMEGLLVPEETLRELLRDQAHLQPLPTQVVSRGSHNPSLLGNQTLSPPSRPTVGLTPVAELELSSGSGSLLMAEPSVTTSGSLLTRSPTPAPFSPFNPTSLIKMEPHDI
# ELF1, sequence (P32519 whole entry): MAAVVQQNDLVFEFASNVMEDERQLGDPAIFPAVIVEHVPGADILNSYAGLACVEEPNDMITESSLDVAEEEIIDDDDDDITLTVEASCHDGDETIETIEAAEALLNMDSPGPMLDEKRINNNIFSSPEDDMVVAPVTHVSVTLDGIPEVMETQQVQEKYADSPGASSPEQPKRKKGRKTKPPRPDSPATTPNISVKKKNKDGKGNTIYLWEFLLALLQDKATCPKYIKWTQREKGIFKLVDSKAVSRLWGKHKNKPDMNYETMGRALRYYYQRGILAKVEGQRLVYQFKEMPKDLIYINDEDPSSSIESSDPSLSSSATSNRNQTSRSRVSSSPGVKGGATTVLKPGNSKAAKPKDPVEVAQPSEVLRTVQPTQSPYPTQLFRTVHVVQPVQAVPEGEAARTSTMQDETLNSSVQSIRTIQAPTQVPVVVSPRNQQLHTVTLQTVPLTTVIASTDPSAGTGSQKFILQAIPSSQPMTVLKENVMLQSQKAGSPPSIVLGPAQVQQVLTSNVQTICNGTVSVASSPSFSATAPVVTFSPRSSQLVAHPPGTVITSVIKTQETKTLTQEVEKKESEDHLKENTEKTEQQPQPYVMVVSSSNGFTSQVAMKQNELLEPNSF
# ETV5, sequence (P41161 whole entry): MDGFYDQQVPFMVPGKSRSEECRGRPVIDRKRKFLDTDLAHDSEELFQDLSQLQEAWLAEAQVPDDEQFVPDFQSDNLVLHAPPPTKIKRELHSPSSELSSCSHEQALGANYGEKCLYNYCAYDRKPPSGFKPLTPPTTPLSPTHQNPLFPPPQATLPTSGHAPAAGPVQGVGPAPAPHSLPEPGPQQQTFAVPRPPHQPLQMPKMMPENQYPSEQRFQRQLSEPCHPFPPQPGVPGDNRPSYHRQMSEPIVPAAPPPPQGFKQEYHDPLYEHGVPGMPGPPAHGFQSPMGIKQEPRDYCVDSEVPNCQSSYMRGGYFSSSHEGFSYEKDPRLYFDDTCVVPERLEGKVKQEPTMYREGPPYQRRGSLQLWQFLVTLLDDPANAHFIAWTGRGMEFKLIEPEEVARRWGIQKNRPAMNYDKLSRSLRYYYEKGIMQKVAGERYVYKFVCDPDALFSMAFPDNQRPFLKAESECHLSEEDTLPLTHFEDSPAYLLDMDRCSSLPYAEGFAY
# SPIB, sequence (Q01892 whole entry): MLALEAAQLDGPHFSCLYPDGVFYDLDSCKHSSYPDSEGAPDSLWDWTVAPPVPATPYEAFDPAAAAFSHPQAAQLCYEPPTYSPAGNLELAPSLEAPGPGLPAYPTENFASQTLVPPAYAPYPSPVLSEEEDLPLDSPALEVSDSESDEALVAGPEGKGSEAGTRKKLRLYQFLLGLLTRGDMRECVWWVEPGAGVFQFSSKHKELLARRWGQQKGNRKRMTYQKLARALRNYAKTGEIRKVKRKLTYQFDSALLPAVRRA
sequence,measurement,setting,value
ACCCGG,binding signal,FLI1,"1.62 fold enrichment (6-mer frequency, TF over GST control)"
same,binding signal,ELK1,"1.67 fold enrichment (6-mer frequency, TF over GST control)"
same,binding signal,GABPA,"1.62 fold enrichment (6-mer frequency, TF over GST control)"
same,binding signal,ERG,"1.84 fold enrichment (6-mer frequency, TF over GST control)"
same,binding signal,ELF1,"1.75 fold enrichment (6-mer frequency, TF over GST control)"
same,binding signal,EHF,"1.96 fold enrichment (6-mer frequency, TF over GST control)"
same,binding signal,SPI1,"1.54 fold enrichment (6-mer frequency, TF over GST control)"
same,binding signal,SPIB,"1.77 fold enrichment (6-mer frequency, TF over GST control)"
same,binding signal,ELK3,"1.71 fold enrichment (6-mer frequency, TF over GST control)"
same,binding signal,FEV,"1.61 fold enrichment (6-mer frequency, TF over GST control)"
same,binding signal,ETV5,"1.89 fold enrichment (6-mer frequency, TF over GST control)"
same,binding signal,SPIC,"1.61 fold enrichment (6-mer frequency, TF over GST control)"
same,binding signal,ELF4,"1.7 fold enrichment (6-mer frequency, TF over GST control)"
same,binding signal,ELK4,"1.52 fold enrichment (6-mer frequency, TF over GST control)"
same,binding signal,ETV2,"1.63 fold enrichment (6-mer frequency, TF over GST control)"
same,binding signal,ELF3,"1.77 fold enrichment (6-mer frequency, TF over GST control)"
same,binding signal,ETV1,"1.81 fold enrichment (6-mer frequency, TF over GST control)"
